In PMC4666376, “Characterisation of aptamer–target interactions by branched selection and high-throughput sequencing of SELEX pools”:

Each sequence was assayed against T1, PAI-1 wild type, active (human, UniProt P05121 24-402) (assay: branched SELEX with high-throughput sequencing; PAI-1 immobilised on polyclonal anti-PAI-1 antibody; HBS (10 mM HEPES pH 7.4, 140 mM NaCl), 2 mM MgCl2, 2 mM CaCl2, 0.1% BSA; RNA pool 100 nM; PAI-1 captured on antibody-coated wells; 45 min; binding temperature not stated (PAI-1 capture at room temperature); high values mean tight binding). Conditions: protein: recombinant; tags: N-terminal His6; structured_RNA; 2'-F pyrimidines.
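Further: Pool frequency after one selection round with this target divided by frequency before selection.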

T1 sequence (P05121 24-402): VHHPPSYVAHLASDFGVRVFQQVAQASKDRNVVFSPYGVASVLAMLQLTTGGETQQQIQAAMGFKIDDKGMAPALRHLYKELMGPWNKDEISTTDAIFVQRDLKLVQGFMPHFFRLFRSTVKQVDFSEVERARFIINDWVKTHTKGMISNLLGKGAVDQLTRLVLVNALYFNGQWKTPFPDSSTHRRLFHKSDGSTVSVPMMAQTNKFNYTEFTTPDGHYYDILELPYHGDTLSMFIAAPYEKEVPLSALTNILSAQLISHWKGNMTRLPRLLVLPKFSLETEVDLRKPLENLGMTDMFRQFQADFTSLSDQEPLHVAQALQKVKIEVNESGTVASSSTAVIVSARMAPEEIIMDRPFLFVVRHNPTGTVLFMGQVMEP

| Sequence | binding signal |
| --- | --- |
| GGGGCCACCAACGACAUUCUAAGUUCGUCCUACUUACUCUUGUAGGUCUGAAUGUUGAUAUAAAUAGUGCCCAUGGAUC | 16.4 enrichment factor |
| GGGGCCACCAACGACAUUAUGCCGUAGGCGCUAGAUGUGCCGAUCAUAAUGCAGUUGAUAUAAAUAGUGCCCAUGGAUC | 0.5 enrichment factor |
| GGGGCCACCAACGACAUUGUACCACGUAGGAUGAAGUCAUCCGAUCACAGUGUUGAUAUAAAUAGUGCCCAUGGAUC | 0.87 enrichment factor |
| GGGGCCACCAACGACAUUGACUCCUAGUUAUACCGAUUAGGACUUGUAGAUGCGUUGAUAUAAAUAGUGCCCAUGGAUC | 0.26 enrichment factor |
| GGGGCCACCAACGACAUUACCAUGUAGGCGUAAUUUCACGCUGACCAAGUGUUGUUGAUAUAAAUAGUGCCCAUGGAUC | 1.19 enrichment factor |
| GGGGCCACCAACGACAUUUUACUGUAGAGAAGAAUUACUUCUCGACCAAAUGUGGUUGAUAUAAAUAGUGCCCAUGGAUC | 0.55 enrichment factor |
| GGGGCCACCAACGACAUUGUGCCAUGUAGAUCUUUAGGAGAUCGACCAGCAGUGUUGAUAUAAAUAGUGCCCAUGGAUC | 0.57 enrichment factor |
| GGGGCCACCAACGACAUUCCUGCAACGUAGGCGCGUAAGCUCCGAUCAAGGAUGUUGAUAUAAAUAGUGCCCAUGGAUC | 0.53 enrichment factor |
| GGGGCCACCAACGACAUUUCACACUGUAAGGCCAUGUGCCGACUAGAAAUUGCGUUGAUAUAAAUAGUGCCCAUGGAUC | 0.84 enrichment factor |
| GGGGCCACCAACGACAUUGCUGUGCUAAUCGGUCUUCCGACGCAUAUUCGAAUGUUGAUAUAAAUAGUGCCCAUGGAUC | 0.63 enrichment factor |
| GGGGCCACCAACGACAUUCUCGAGAGAGACCUUCCUCGUUAUACGGGGAGUUCGUUGAUAUAAAUAGUGCCCAUGGAUC | 0.56 enrichment factor |
| GGGGCCACCAACGACAUUGCCGUAGGAAUUCGUCCUGAGUUCCGAUCAAUAGCGUUGAUAUAAAUAGUGCCCAUGGAUC | 0.74 enrichment factor |
| GGGGCCACCAACGACAUUGAACCACGUAGGCUCGUUUCUGAGCCGAUCUCGAUGUUGAUAUAAAUAGUGCCCAUGGAUC | 1.62 enrichment factor |

Each sequence was assayed against T1, PAI-1 wild type, active (assay: branched SELEX with high-throughput sequencing; PAI-1 immobilised on monoclonal anti-PAI-1 antibody mAb-1; HBS (10 mM HEPES pH 7.4, 140 mM NaCl), 2 mM MgCl2, 2 mM CaCl2, 0.1% BSA; RNA pool 100 nM; PAI-1 captured on antibody-coated wells; 45 min; binding temperature not stated (PAI-1 capture at room temperature); high values mean tight binding). Conditions: protein: recombinant; tags: N-terminal His6; structured_RNA; 2'-F pyrimidines.

| Sequence | binding signal |
| --- | --- |
| GGGGCCACCAACGACAUUGGUCACAUGACCACCGUAUGAUUUACUCAUAGUUCGUUGAUAUAAAUAGUGCCCAUGGAUC | 2.36 enrichment factor |
| GGGGCCACCAACGACAUUUGGACUGAAUCCAACCUUAUGCGUAAGCAUAGUUCGUUGAUAUAAAUAGUGCCCAUGGAUC | 3.55 enrichment factor |
| GGGGCCACCAACGACAUUUAUCGAAUUGAUAACCUUACGCGAGAGCGUAGUUCGUUGAUAUAAAUAGUGCCCAUGGAUC | 9.69 enrichment factor |
| GGGGCCACCAACGACAUUUAGGGUGCCGAUCAUGUCACGUAGGCAUCCGAUACGUUGAUAUAAAUAGUGCCCAUGGAUC | 0.62 enrichment factor |
| GGGGCCACCAACGACAUUGUACUGUAGUCUUGAUUUUAAGACGACCAAAUGUAGUUGAUAUAAAUAGUGCCCAUGGAUC | 1.02 enrichment factor |
| GGGGCCACCAACGACAUUUACCGUCUGGGUAACCUUGUACGAUAGUACAGUUCGUUGAUAUAAAUAGUGCCCAUGGAUC | 1.53 enrichment factor |
| GGGGCCACCAACGACAUUCAGCGAUGUAGUGCACAUUGCACGACCAUGAUGGAGUUGAUAUAAAUAGUGCCCAUGGAUC | 0.44 enrichment factor |
| GGGGCCACCAACGACAUUUGUCAACCGAUCACGCUUAUAGAGCGACCACGUAGGUUGAUAUAAAUAGUGCCCAUGGAUC | 5.14 enrichment factor |
| GGGGCCACCAACGACAUUUGCAUUUGGCAUCCAUAUCGGGCGACCGAUAGUUCGUUGAUAUAAAUAGUGCCCAUGGAUC | 2.86 enrichment factor |
| GGGGCCACCAACGACAUUCCAAGAUCACUUGGACCGUGUAUUAAGUACAGUUCGUUGAUAUAAAUAGUGCCCAUGGAUC | 4.62 enrichment factor |
| GGGGCCACCAACGACAUUAUACAGCCGAUCAUGUCACGUAGGCUGUGAUUAACGUUGAUAUAAAUAGUGCCCAUGGAUC | 0.81 enrichment factor |
| GGGGCCACCAACGACAUUGUACCACGUAGGAUGAAGUCAUCCGAUCACAGUGUUGAUAUAAAUAGUGCCCAUGGAUC | 1.37 enrichment factor |
| GGGGCCACCAACGACAUUUGCACACCACGUAGGCAAAUUGCCGAUCGUGCUAUGUUGAUAUAAAUAGUGCCCAUGGAUC | 1.3 enrichment factor |
| GGGGCCACCAACGACAUUUCCUAAACAGGAUCUAUACUCCUAGCGAGUAGUUCGUUGAUAUAAAUAGUGCCCAUGGAUC | 3.43 enrichment factor |
| GGGGCCACCAACGACAUUUGCAUAAUGCAUCUAUAGUCGCUAGAGACUAGCUCGUUGAUAUAAAUAGUGCCCAUGGAUC | 1.69 enrichment factor |
| GGGGCCACCAACGACAUUUCACACUGUAAGGCCAUGUGCCGACUAGAAAUUGCGUUGAUAUAAAUAGUGCCCAUGGAUC | 0.55 enrichment factor |
